Reference: PubChem BioAssay (NCATS)
Where “and” joins values, the source holds several entries; their conditions need not be identical. Identical values can stand only once. Results filed as inconclusive are left out. A call without a number means that no potency is given here. Calls of active or inactive are those of the source. Calls come from the whole dose curve; as a rule, active = well fitted cell-killing curve with a large enough effect; inconclusive = small, poorly fitted or top-dose-only effect; inactive = no such curve, though single readings can be large or run the other way.

Experiment: qHTS of pediatric cancer cell lines to identify multiple opportunities for drug repurposing: Primary screen for Saos-2 cells (AID 1347097); note: nearly all actives have a fitted effect of over 40% in size
Details: Saos-2 viability, CellTiter-Glo ATP luminescence, 48 h; series mostly up to 46 µM
From the text: Drug repurposing or repositioning has been offered as a strategy for drug development in oncology programs. This approach has special potential for childhood cancers and other rare or orphan diseases, where the expected return on new drug development has been a disincentive to pharmaceuticals. […] In this project we exploit the poly-pharmacology of drugs to discover new indications via phenotypic screening of a panel of 19 well-characterized cell lines derived from solid tumors seen in children and adolescents. The goal is to identify approved drugs with previously unrecognized anticancer properties that has the potential to reveal new mechanisms and biological processes involved in carcinogenesis or drug resistance. We employed a titration-based paradigm (quantitative high-throughput screening or qHTS), where all compounds were tested at multiple concentrations for their effect on cell viability. Concentration-response curves (CRCs) were derived directly from the primary screen, and both potency and efficacy values were used to identify compounds with robust bioactivity profiles. We screened the NIH Chemical Genomics Center (NCGC) Pharmaceutical Collection (NPC) and Mechanism Interrogation Plate (MIPE) small molecule collections of approved and investigational compounds against these cell lines; and measured metabolically active cells after 48 hours of compound treatment as a proxy for cell viability. […] Assay Submitter: Nathalia J. Martinez, National Center for Advancing Translational Sciences, National Institutes of Health, Rockville, MD, USA; email: natalia.martinez@nih.gov Shen, M et al. Quantitative high-throughput phenotypic screening of pediatric cancer cell lines identifies multiple opportunities for drug repurposing. Oncotarget 2017 Dec 19;9(4):4758-4772. PMID 29435139.
The cells were obtained from University of North Carolina (UNC), Pediatric Preclinical Testing Program (PPT), and Coriell Institute (CI). qHTS cell viability assay: Cells were assayed in growth media at a density of 500-1,000 cells/well. Five microliters of cells were dispensed into 1,536-well, white, solid-bottom, TC-treated plates (Greiner Bio One) using a multidrop dispenser and incubated at 37 degrees C, 5% CO2, under a humidified atmosphere for 5 hours. Twenty-three nanoliters of compounds and controls (neutral control DMSO or positive control bortezomib at final concentration of 2.3 µM) were subsequently transferred by Kalypsys pintool. For primary screens, the MIPE collection was tested at 11-point dilutions (final concentrations range from 0.78 nM to 46 µM) and the NPC collection at 8-point dilutions (final concentrations range from 0.59 nM to 46 µM). Compounds tested in follow-up screens were assayed at 11-point dilutions. Cells were incubated for 48 hours, followed by addition of 3 µL of CellTiter-Glo (Promega). After a 15 min incubation at room temperature, samples were analyzed for luminescence intensity using a ViewLux High-throughput CCD imager equipped with clear filters.
Potency is the fitted concentration of half-maximal effect.

Question: With `Cc1cnc(C(=O)O)c[n+]1[O-]` as the compound, how does the Potency read?
Answer: inactive

Question: Which Potency does the source give for `CO[C@H]1C(=O)[C@]2(C)[C@@H](OC)C[C@H]3OC[C@@]3(OC(C)=O)[C@H]2[C@H](OC(=O)c2ccccc2)[C@]2(O)C[C@H](OC(=O)[C@H](O)[C@@H](NC(=O)OC(C)(C)C)c3ccccc3)C(C)=C1C2(C)C` here?
Answer: 0.001 µM (active)

Question: With `COc1cccc(-c2cc(=O)c3ccccc3o2)c1N` as the compound, how does the Potency read?
Answer: inactive

Question: With `COc1cc2nc(-c3ccc(N4CCN(C)CC4)cc3)nc(NCCN3CCOCC3)c2cc1OC` as the compound, how does the Potency read?
Answer: 0.296 µM (active)

Question: With `C[C@H]1[C@H](NC(=O)C(=NOC(C)(C)C(=O)O)c2csc(N)n2)C(=O)N1S(=O)(=O)O` as the compound, how does the Potency read?
Answer: inactive

Question: With `O=C(Nc1cccc(Br)c1)c1cccc(S(=O)(=O)N2CCCCCC2)c1` as the compound, how does the Potency read?
Answer: 16.6 µM (active)

Question: Which Potency does the source give for `COc1ccc(Cc2ccc(NC(N)=O)cc2)cc1-c1cccc(Cl)c1` here?
Answer: inactive

Question: With `CC1(C)CCC2=C(O1)c1ccccc1C(=O)C2=O` as the compound, how does the Potency read?
Answer: 18.7 µM (active)

Question: For `O=C(NC1CCOCC1)c1ccc(-c2cc(-c3cn[nH]c3-c3ccccn3)ccn2)cc1`, which Potency is on record?
Answer: inactive

Question: With `O=c1cc(CN2CCOCC2)occ1OCCCCCSc1ccnc2cc(C(F)(F)F)ccc12` as the compound, how does the Potency read?
Answer: 4.18 µM (active)

Question: Which Potency does the source give for `CC[C@]1(O)C[C@@H]2CN(CCc3c([nH]c4ccccc34)[C@@](C(=O)OC)(c3cc4c(cc3OC)N(C=O)[C@@H]3C45CCN4CC=C[C@](CC)([C@H]45)[C@@H](OC(C)=O)[C@]3(O)C(=O)OC)C2)C1` (stereo not given in full) here?
Answer: inactive

Question: Which Potency does the source give for `O=C1c2c(O)cc(O)cc2O[C@H](c2cc(O)c(O)c(O)c2)[C@H]1O` here?
Answer: 23.5 µM (active)

Question: With `O=c1cc(-c2ccccc2)oc2cc(O)c(O)c(O)c12` as the compound, how does the Potency read?
Answer: 18.7 µM (active)

Question: For `O=c1cc(N2CCOCC2)oc2c(-c3cccc4c3sc3ccccc34)cccc12`, which Potency is on record?
Answer: 18.7 µM (active)

Question: Which Potency does the source give for `OC[C@@H](O)[C@H](O)[C@H](O)[C@@H](O)CO` here?
Answer: inactive

Question: For `Cc1c(NC(=O)c2ccc(C(C)(C)C)cc2)cccc1-c1cn(C)c(=O)c(Nc2ccc(C(=O)N3CCOCC3)cc2)n1`, which Potency is on record?
Answer: 18.7 µM (active)

Question: Which Potency does the source give for `CON=C(C(=O)N[C@@H]1C(=O)N2C(C(=O)OCOC(=O)C(C)(C)C)=C(C=Cc3scnc3C)CS[C@H]12)c1csc(N)n1` here?
Answer: inactive

Question: For `COc1cc2ncnc(-n3nc(-c4ccccn4)nc3N)c2cc1OC`, which Potency is on record?
Answer: 4.69 µM (active)

Question: Which Potency does the source give for `CCC(=O)O[C@]1(C(=O)CO)CC[C@H]2[C@@H]3CCC4=CC(=O)CC[C@]4(C)[C@@H]3CC[C@@]21C` here?
Answer: inactive

Question: For `CC[C@]1(O)C[C@@H]2CN(CCc3c([nH]c4ccccc34)[C@@](C(=O)OC)(c3cc4c(cc3OC)N(C)[C@H]3[C@@](O)(C(=O)OC)[C@H](OC(C)=O)[C@]5(CC)C=CCN6CC[C@]43[C@@H]65)C2)C1`, which Potency is on record?
Answer: 42.2 nM (active) and 168 nM (active)

Question: With `COc1cc2ncnc(Nc3ccc(F)c(Cl)c3)c2cc1OCCCN1CCOCC1` as the compound, how does the Potency read?
Answer: 13.6 µM (active)

Question: For `O=C1NCC2(CCN(CCc3ccccc3)CC2)O1`, which Potency is on record?
Answer: inactive

Question: Which Potency does the source give for `COc1ccc2c(Oc3ccc(NC(=O)c4c(C)n(CC(C)(C)O)n(-c5ccccc5)c4=O)cc3F)ccnc2c1` here?
Answer: 26.4 µM (active)

Question: For `N[C@@]1(C(=O)O)CS(=O)(=O)[C@H]2[C@H](C(=O)O)[C@H]21`, which Potency is on record?
Answer: inactive

Question: For `CCC(CC)[C@H](NC(C)=O)[C@@H]1[C@H](O)[C@@H](C(=O)O)C[C@@H]1N=C(N)N`, which Potency is on record?
Answer: inactive

Question: With `O=C(O)CCc1nc(-c2ccccc2)c(-c2ccccc2)o1` as the compound, how does the Potency read?
Answer: inactive

Question: Which Potency does the source give for `CN(C)C1CCN(C(=O)c2ccc(NC(=O)Nc3nc(N4CCOCC4)nc(N4CCOCC4)n3)cc2)CC1` here?
Answer: 0.166 µM (active)

Question: Which Potency does the source give for `O=C(O)c1ccc(-c2c[nH]c3ncc(-c4ccccc4)cc23)cc1C1CCCC1` here?
Answer: inactive

Question: Which Potency does the source give for `CN(C)CCC=C1c2ccccc2COc2ccc(CC(=O)O)cc21` here?
Answer: inactive

Question: For `CC(=O)CCCCn1c(=O)c2c(ncn2C)n(C)c1=O`, which Potency is on record?
Answer: inactive

Question: Which Potency does the source give for `CCOC(=O)O[C@]1(C(=O)OCCl)CC[C@@H]2[C@H]3CCC4=CC(=O)C=C[C@]4(C)[C@@H]3[C@@H](O)C[C@@]21C` here?
Answer: inactive

Question: Which Potency does the source give for `Oc1ccc(C2=Cc3ccc(O)cc3OC2)cc1` here?
Answer: 11.8 µM (active)

Question: Which Potency does the source give for `COc1ccc2c3c1OC1C[C@@H](O)C=C[C@@]31CCN(C)C2` (stereo not given in full) here?
Answer: inactive

Question: With `CNC(=O)c1ccccc1Sc1ccc2c(C=Cc3ccccn3)n[nH]c2c1` as the compound, how does the Potency read?
Answer: 14.8 µM (active)

Question: With `O=c1cc(-c2ccccc2)oc2cc(O)cc(O)c12` as the compound, how does the Potency read?
Answer: inactive

Question: With `CCOc1ccc(Nc2nc(-c3c(C)nc4ccccn34)cs2)cc1` as the compound, how does the Potency read?
Answer: inactive

Question: With `O=C1NC(=O)C(=Cc2cccc(C(F)(F)F)c2)S1` as the compound, how does the Potency read?
Answer: inactive

Question: With `O=C(NCc1ccncc1)C12C[C@H]3C[C@@H](C1)CC(c1ccc(Cl)cc1)(C3)C2` as the compound, how does the Potency read?
Answer: 11.8 µM (active)

Question: Which Potency does the source give for `COC[C@@H](c1ccc(C(F)(F)F)cc1)N1CCN(C2(C)CCN(C(=O)c3c(C)ncnc3C)CC2)C[C@H]1C` here?
Answer: inactive

Question: Which Potency does the source give for `Cc1cc(OCCCc2c(C(=O)O)n(Cc3cccnc3)c3c(-c4c(COc5ccc(N6CCN([S+](C)(=O)[O-])CC6)cc5)nn(C)c4C)cccc23)cc(C)c1Cl` here?
Answer: 18.7 µM (active)
